Assay outcomes deposited in PubChem by National Center for Advancing Translational Sciences (NCATS).
An excerpt weighted towards active compounds, which were near 3.2% of everything screened.
p53null 32C tox = selectivity test: cytotoxicity in p53 null cells, permissive temperature. Potency, µM (top dose mostly 46.1 µM), for inactives: at the top dose activity change, negative = cytotoxicity, usual class: cytotoxic. H1299-neo p53 null cells, ATP luminescence, 24 h, 32C. AID 903. hit rate 0.62% among 55,000;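 note: 0% = DMSO only and -100% = full killing by 100 µM tamoxifen; nearly all actives have a fitted effect of over 55% in size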
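Cytotoxicity: H1299-neo (no p53), 32C, 24 h treatment. Concentrations up to 46 uM. Readout cellular ATP, luminescence. Normalization to DMSO basal and tamoxifen 100 uM maximal kill.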
p53null 39C kill = p53 null cell cytotoxicity, nonpermissive temperature | H1299 p53-null (neo) cells, 39C, ATPlite viability, 24 h | hit rate 0.97% among 55,000 | Potency, µM (highest dose often 46.1 µM), inactives show at the top dose activity, negative = cell killing, most hits filed as cytotoxic | AID 904;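 note: 0% = DMSO only and -100% = full killing by 100 µM tamoxifen; nearly all actives have a fitted effect of over 50% in size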
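Following overnight plating at 37C (600 cells/well), H1299-neo or H1299-p53A138V cells are dosed up to 46 uM. Incubation lasts 24 hr at 39C before ATP detection.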
PMP22 txn = modulators of PMP22 gene transcription in S16 Schwann cells | AID 1508649 | Potency, µM (top dose mostly 57.5 µM), inactives show at the top dose activity change, negative = inhibition, usual class: inhibitors | hit rate 2% among 43,000 | S16 Pmp22-F2sN Schwann cells, FLuc/NLuc coincidence luminescence, 24 h; active = clear falling dose curves in both reporters; inconclusive = both reporters move, but less clearly or upward; inactive = either reporter flat; the % is the NLuc reporter signal
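Transcriptional readout in edited S16(c9) cells: two luciferases reported from the Pmp22 locus, measured in turn after 24 h compound incubation.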
S16 F2sN tox = cytotoxicity in S16 Pmp22-F2sN Schwann cells; S16 Pmp22-F2sN Schwann cells viability, CellTiter-Glo, 24 h; AID 1508642; Potency, µM (top dose mostly 57.5 µM), for inactives: at the top dose activity change, negative = cytotoxicity, usual class: cytotoxic; hit rate 0.48% among 43,000; note: nearly all actives have a fitted effect of over 65% in size
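Used to flag compounds lowering reporter output through toxicity, this quantitative HTS measures ATP-based CellTiter-Glo luminescence in S16 Pmp22-F2sN Schwann cells after 24 h compound exposure at 37C.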
pS6 MEF inh = inhibitors of mTORC1 signaling in Tsc2-/- p53-/- MEF cells; AID 493208; Tsc2-/- p53-/- MEF, phospho-rpS6 immunofluorescence/PI, 24 h; hit rate 0.78% among 44,000; Potency, µM (titrated, usually from 38.3 µM), for the others: at the highest dose activity change, negative = inhibition, hits mostly inhibitors;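 note: plate controls were DMSO for no effect and rapamycin for full effect; nearly all actives have a fitted effect of over 50% in size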
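Readout is phospho-S6 Alexa 488 signal normalized to PI per well, reported as % active cells with thresholds set from rapamycin (7.5 nM) and DMSO controls. Cells: Tsc2-/-, p53-/- MEFs, 24 hrs compound at 37 C; PI cell number serves as viability.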
The depositor's hits bear a star; ? = inconclusive; / = no result given. Unless noted, calls come from the whole dose curve; as a rule, active = well fitted curve in the direction sought with a large enough effect; inconclusive = small, poorly fitted or top-dose-only effect, or another doubt; inactive = no such curve, though single readings can be large; an effect the other way counts as inactive or inconclusive. Unless noted, % is set by controls: 0 for no effect and ±100 for the full control effect; potency is the fitted concentration of half-maximal effect.

SMILES | p53null 32C tox | p53null 39C kill | PMP22 txn | S16 F2sN tox | pS6 MEF inh
CCc1cccc(N2C(=O)N(CC(=O)NCc3cccc(OC)c3OC)c3ccccc3S2(=O)=O)c1 | -7.8% | -3.0% | -14.6% | 14.3% | -8.3%
Cc1oc2ccc(O)c(CN3CCN(Cc4ccccc4)CC3)c2c1C(=O)Nc1ccccc1 | 12.7% | 12.1% | / | / | -4.4%
CCN1C(=O)c2ccccc2S(=O)c2ccc(C(=O)N3CCN(c4cccc(C)c4)C(C)C3)cc21 (stereo unspecified) | -7.2% | -1.3% | ? | ? | 1.9%
CCOc1ccc(NC(=O)c2ncn(-c3ccccc3)n2)cc1 | -17.2% | -18.8% | 6.2% | -9.7% | 5.0%
CC(C)(C)c1ccc(C(=O)Nc2ccc(C(=O)OCc3cc(=O)n4ccsc4n3)cc2)cc1 | ? | 2µM* | ? | ? | 13.3%
CCc1cccc(NC(=O)c2oc3ccc4c(c3c2C)C(=O)CC(C)(C)O4)c1 | 5.01µM* | 5.01µM* | ? | -5.0% | ?
CCOc1ccccc1NC(=O)C1CCCN1S(=O)(=O)c1ccc2nc(-c3ccccc3)[nH]c2c1 (stereo unspecified) | 18.9% | 13.2% | ? | ? | -19.5%
O=C(c1ccc2c(c1)N(Cc1cccc(Cl)c1)C(=O)c1ccccc1S2=O)N1CCN(c2cccc(C(F)(F)F)c2)CC1 (stereo unspecified) | 11.0% | 13.9% | 10.8µM* | ? | -1.5%
Cc1nn2cc(-c3ccc(OC(C)C)cc3)nc2s1 | 15.8µM* | 12.6µM* | ? | 9.2% | -16.6%
CCOc1ccc(CCNCc2c(C(=O)O)n(Cc3ccc(C)cc3)c3cc(OC)ccc23)cc1 | 46.2% | 47.2% | ? | 0.1% | 11.7µM*
CCCCS(=O)(=O)c1oc(-c2cccs2)nc1S(=O)(=O)c1ccc(F)cc1 | 22.5% | 55.2% | 3.03µM* | 2.82µM* | 2.07µM*
CCN(CC)S(=O)(=O)c1ccc(NC(=O)CCc2c(C)nc3cc(-c4ccc(Cl)cc4)nn3c2C)cc1 | -4.1% | -10.1% | 7.77µM* | ? | 11.7µM*
Cc1ccc(C)c(-n2c(CCC(=O)O)ccc2-c2ccc(Cl)cc2)c1 | 6.3% | -2.6% | 10.8% | 2.2% | 0.7%
Cc1ccc(NS(=O)(=O)c2cc(-c3cnc(C4CC4)o3)ccc2C)cc1Cl | 38.9% | ? | ? | 14.1µM* | ?
COc1ccc(C2=NC(C)(C)N(CC(=O)Nc3cc(OC)cc(OC)c3)C2=O)cc1 | 5.1% | -5.0% | -10.7% | 0.8% | -10.5%
O=C(CSc1nc2c(c(=O)[nH]1)CN(Cc1ccc(F)cc1)CC2)Nc1cccc(C(F)(F)F)c1 | 0.0% | 12.6% | ? | 14.1µM* | -1.4%
Cc1ccc(-n2ncc3c(N4CCN(c5ccc(F)cc5)CC4)ncnc32)cc1 | -5.9% | -5.4% | 5.2% | -0.2% | 9.4%
CCN(C(=O)C1CCN(S(=O)(=O)c2cc(Br)cc3c2N(C(C)=O)CC3)CC1)c1cccc(C)c1 | 6.1% | -7.3% | 8.91µM* | ? | 3.3%
C=Cc1ccc(Cn2c(C(=O)O)c(CNCc3ccc(F)cc3)c3ccc(C)cc32)cc1 | 46.8% | ? | ? | 28.2µM* | -13.6%
Cc1ccc(CSc2c(C)cnc3c2c(=O)n(C)c(=O)n3C)cc1 | 8.9% | 25.1% | ? | 1.2% | -1.6%
CC(=O)c1ccc(NC(=O)COCc2cc(-c3ccc(F)cc3)on2)cc1 | -5.5% | -7.9% | -9.4% | -0.9% | -1.0%
CCN(CC)c1ccc(NC(=O)CSc2nc(-c3cccs3)cc(C(F)(F)F)n2)cc1 | 10.3% | -23.1% | ? | -0.3% | -13.7%
Fc1ccc(-c2nnc(-c3ccc(Cl)cc3Cl)o2)cc1 | 6.31µM* | 11.2µM* | / | / | /
Cc1ccccc1-c1noc(-c2ccc(NCc3cccnc3)c([N+](=O)[O-])c2)n1 | 4.3% | 26.4% | ? | -21.9% | 0.1%
Cc1ccc(Cl)cc1-n1c(=O)c2sc3ccccc3c2n(CC(=O)NC2CCCC2)c1=O | ? | 14.7% | -4.4% | -2.5% | 0.1%
SMILES | p53null 32C tox | p53null 39C kill | PMP22 txn | S16 F2sN tox | pS6 MEF inh
O=C(CSc1nnc(-c2ccc([N+](=O)[O-])cc2)o1)Nc1ccccc1 | ? | 6.31µM* | -5.1% | 0.8% | -1.0%
Cc1cc(C)c(S(=O)(=O)NCC(c2ccco2)S(=O)(=O)c2cccs2)c(C)c1 (stereo unspecified) | 11.0% | 2.6% | ? | 17.8µM* | -4.7%
Cc1ccc(OC(=O)c2cc(-c3ccc(Cl)cc3)on2)c(C)c1 | 0.4% | -1.6% | -7.4% | -0.6% | -3.6%
Cc1cccc(-n2ncc3c(N4CCCC(C)C4)ncnc32)c1 (stereo unspecified) | 3.16µM* | 2µM* | ? | -0.2% | 0.6%
Cc1ccc(C2=CC(c3ccccc3C)n3c(nc4ccccc43)N2)cc1 (stereo unspecified) | 1.26µM* | ? | ? | ? | -7.0%
Cc1cc(S(=O)(=O)NCC(c2ccco2)S(=O)(=O)c2cccs2)ccc1F (stereo unspecified) | 5.4% | 15.4% | 8.97µM* | 10µM* | -12.6%
O=C(Nc1nc2c(F)cc(F)cc2s1)c1ccc2c(c1)OCCO2 | -16.7% | -40.2% | ? | -3.3% | 0.0%
CC1Cc2cc(S(=O)(=O)NCCc3ccccc3)ccc2N1C(=O)C1CCC1 (stereo unspecified) | -9.7% | -29.6% | / | / | ?
COc1ccccc1C1C=C(c2ccc(Cl)cc2)Nc2nc(-c3ccc(Cl)cc3)nn21 (stereo unspecified) | 20.4% | 34.5% | ? | -15.6% | 11.7µM*
Cc1ccc(C)c(N2CCN(CCCNC(=O)c3cnn(-c4ccccc4Cl)c3C3CCN(C(=O)OC(C)(C)C)CC3)CC2)c1 | 29.8% | 12.6µM* | ? | ? | ?
c1ccc2cc(OCc3nc4ccccc4[nH]3)ccc2c1 | 11.2µM* | 11.2µM* | / | / | /
CC(=O)N1c2ccc(S(=O)(=O)NCC3CCC(C(=O)Nc4ccc(C)c(C)c4)CC3)cc2CC1C (stereo unspecified) | 5.3% | -18.0% | ? | -24.6% | -21.0%
CC(=O)Nc1ccc(NS(=O)(=O)c2ccc3[nH]c4c(c3c2)CCCCC4)cc1 | 4.7% | -10.4% | ? | -2.2% | 5.0%
Cc1ccc(C(=O)Nc2ccc(C(=O)OCc3cc(=O)n4ccsc4n3)cc2)cc1 | -0.8% | -0.6% | -2.9% | 7.5% | 0.0%
Cc1cccc(NS(=O)(=O)c2ccc3nc(-c4ccccc4)[nH]c3c2)c1C | ? | 11.2µM* | ? | -13.0% | 1.2%
COc1cc(NC(=O)CSc2nc(-c3ccc(C(C)C)cc3)no2)cc(OC)c1 | -29.7% | -20.5% | 9.05µM* | -0.7% | -14.5%
CSc1n[nH]c(NCc2ccc(Cl)cc2)n1 | -26.2% | 2.7% | / | / | /
Cc1ccccc1NC(=O)Cn1c(=O)n(CCCCCC(=O)NCc2ccccc2Cl)c(=O)c2sccc21 | -14.2% | -13.7% | ? | 7.7% | -15.2%
CC1CCc2noc(NC(=O)c3ccccc3[N+](=O)[O-])c2C1 (stereo unspecified) | -5.4% | 7.1% | -47.6% | -19.2% | -11.5%
